The record followed here is PubChem BioAssay (EPA / NIEHS).

Active and inactive are the calls of the source. How the source made its calls: active means hit-call score of the fitted dose curve at least 0.9, where 1 is the maximum; inactive means score below 0.9.

Read-out in this assay: Intercellular Adhesion Molecule 1 (ICAM1), ICAM1 (gene 3383)
The assay is described as follows: BSK_KF3CT_ICAM1: BioMAP Diversity Plus: KF3CT Assay for Intercellular Adhesion Molecule 1 (ICAM1) Biomarker Activity (AID 2283067). To be noted: primary human keratinocytes with fibroblasts; actives raise or lower the signal. An outline of the steps:
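Cell-surface ICAM-1 was measured by ELISA 24 h after dosing primary human skin keratinocytes co-cultured with fibroblasts. Parallel SRB staining tracked overt cytotoxicity. Gain or loss of signal was fitted relative to DMSO.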
Turning to `C[C@]12CC[C@@H]3c4ccc(O)cc4CC[C@H]3[C@@H]1CC[C@H]2O`, the outcome was inactive. As for `O=c1ccc2ccccc2o1`, the outcome was inactive.

Consider `Cc1cccc2ccccc12`, for which the result was inactive. For orientation: AC50 means the concentration at which the activity in the assay is half-maximal. Take `Clc1ccccc1C(c1ccccc1)(c1ccccc1)n1ccnc1`: the half-maximal activity concentration (AC50) is 11.5 µM (active).

Consider `CCCOC(=O)c1cc(O)c(O)c(O)c1`, for which the outcome was inactive. Take `COc1ccc2cc(S(=O)(=O)N[C@H](CC(=O)N[C@H](Cc3ccc(CN4[C@H](C)CCC[C@@H]4C)cc3)C(=O)N(C)C(C)C)c3ccc4c(c3)OCO4)ccc2c1`: the outcome was inactive. Turning to `CN(C)c1ccc(C(=C2C=CC(=[N+](C)C)C=C2)c2ccc(N(C)C)cc2)cc1`, the AC50 was 10.8 µM (active).

For the compound `O=c1c(-c2ccc(O)cc2)coc2cc(O)cc(O)c12`, the result was inactive. As for `O=C=NCCCCCCN=C=O`, the result was inactive.

For the compound `O=C1c2ccccc2C(=O)N1CCc1noc(-c2ccc(CN3CCCCCC3)s2)n1`, the result was inactive.

For the compound `Cc1c2ccccc2c(C)c2c1ccc1ccccc12`, the outcome was inactive. As to `O=C(O)Cc1cc(I)c(Oc2ccc(O)c(I)c2)c(I)c1`, the result was inactive.

Consider `CN1C(=O)CC[C@H]1c1cccnc1`, for which the outcome was inactive. On the same count and under the same terms, under `O=C(OCCCCCCOC(=O)c1ccccc1)c1ccccc1` stands “inactive”; under `CCN(CC)C(=O)c1cc(S(=O)(=O)Cc2ccccc2)c(N2CCC(c3ccccc3)CC2)cc1N(CC)CCN(C)C`, “inactive”. In the case of `c1ccc2n[nH]nc2c1`, the result was inactive. `c1ccc(C[n+]2cccc3ccccc32)cc1`: the result was inactive. Take `CC(=O)N1CCN(c2ccc(OC[C@H]3CO[C@](Cn4ccnc4)(c4ccc(Cl)cc4Cl)O3)cc2)CC1`: the AC50 is 30.9 µM (active). Regarding `CCCCCCCCOc1ccc(C(=O)c2ccccc2)c(O)c1`, the result was inactive.
